Screening data deposited in PubChem by NMMLSC.
Rows were chosen to be rich in hits. Some 1.2% of all compounds tested hit in one or more screens of this group.
RGS16-Gao HTS – modulators of RGS16 binding to Galphao, primary screen, biochemical, human proteins, multiplexed bead flow cytometry. Regulator of G-protein signaling 16 (Homo sapiens) + Guanine nucleotide-binding protein …. bead-based flow cytometry RGS16-Galphao binding, fluorescence; actives lie on both sides. binding response (% of control), % at 10 µM. actives 0.38% (n = 220,000);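 also: Galphao activated by GDP with aluminum fluoride before binding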
Avidin bead fluor – green autofluorescence of compounds with avidin beads – biophysical, 488/530 nm, flow cytometry, artefact control, profiling panel | compound fluorescence 488/530 nm; active compounds read high | fluorescence (KMESF) at 10 µM | actives 0.38% (n = 220,000) | AID 1775, 2009; in the data active = fluorescence above about 47
RGS8-Gao – RGS8-Galphao binding modulators, primary screen, biochemical, multiplexed bead flow cytometry | actives lie on both sides | response (percent of control binding), % at 10 µM | actives 0.34% (n = 220,000); in the data active = response below about 60% or above about 140%; inactive = in between;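 also: Galphao activated as the GDP aluminium fluoride complex binding bead-coupled RGS8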
Target sequence (P09471 whole entry, looked up): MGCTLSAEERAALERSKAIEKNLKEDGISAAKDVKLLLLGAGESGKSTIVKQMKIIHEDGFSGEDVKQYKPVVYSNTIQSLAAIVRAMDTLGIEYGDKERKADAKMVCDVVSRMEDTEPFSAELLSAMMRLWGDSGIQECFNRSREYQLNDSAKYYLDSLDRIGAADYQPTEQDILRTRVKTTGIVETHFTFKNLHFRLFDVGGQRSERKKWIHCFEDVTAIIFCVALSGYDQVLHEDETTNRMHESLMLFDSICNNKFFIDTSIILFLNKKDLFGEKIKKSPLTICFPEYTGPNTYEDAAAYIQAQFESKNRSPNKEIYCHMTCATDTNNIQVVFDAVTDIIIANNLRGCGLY
RGS7-Gao reg – RGS7-Galphao binding modulators, primary screen, biochemical, multiplexed bead flow cytometry | binding response (% of control), % at 10 µM | actives 0.35% (n = 220,000) | AID 1439, 2008 | actives lie on both sides | Guanine nucleotide-binding protein G(o) subunit alpha (Homo sapiens), P09471; in the data active = binding response below about 49% or above about 150%; inconclusive = no clear call, values can overlap the other calls; inactive = in between;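 also: fluorescent Galphao held in activated GDP-AlF4 state binding bead-coupled RGS7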
GSH fluor – compound fluorescence on glutathione beads, profiling panel, artefact control, biophysical, 488/530 nm, flow cytometry. GSH beads flow cytometry, compound fluorescence 488/530 nm; active compounds read high. fluorescence (KMESF) at 10 µM. actives 0.25% (n = 190,000); in the data active = fluorescence above about 89;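 also: glutathione beads carrying GST-tagged Bcl family fusion proteins plus one bare bead set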
RGS4-Gao reg – modulators of RGS4 binding to Galphao, primary screen, biochemical, multiplexed bead flow cytometry. Guanine nucleotide-binding protein G(o) subunit alpha (Homo sapiens), P09471. binding response (% of control), % at 10 µM. AID 1415, 2008. actives 0.33% (n = 220,000). actives lie on both sides; in the data active = binding response below about 49% or above about 150%; inactive = in between;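 also: fluorescent Galphao activated with aluminum fluoride binding bead-coupled RGS4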
RGS-Gao – modulators of RGS–Galpha-o binding, primary screen, biochemical, multiplexed beads, flow cytometry, RGS4/7/8/16/19; actives 99% (n = 1,600); AID 1504, 2009; multiplexed bead flow cytometry; RGS4–Galpha-o binding response, % at 10 µM; shares compounds with RGS16-Gao HTS;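 also: fluorescently labeled Galpha-o bound to GDP with aluminium fluoride binding biotinylated RGS beads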
Avidin counter – disruption of biotin probe capture by avidin, counter-screen for RGS protein interaction modulators, biochemical, flow cytometry, bead-based; streptavidin beads, fluorescein-biotin binding; 1,700 tested, under 10 active; AID 1783, 2009; shares compounds with RGS16-Gao HTS; inhibition, % at 10 µM;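 active = inhibition above 50%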;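 also: median green fluorescence of gated singlet beads compared with DMSO control wells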
RGS8-Gao single – RGS8-Galphao binding modulators, confirmation, biochemical, multiplexed bead flow cytometry, single concentration; AID 1836, 2009; shares compounds with RGS16-Gao HTS; binding response (% of control), % at 10 µM; actives 3% (n = 1,700); bead-based flow cytometry RGS8-Galphao binding, fluorescence; actives lie on both sides; in the data active = binding response below about 72% or above about 130%; inactive = in between;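 also: Galphao activated as GDP AlF4 complex before binding bead RGS8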
RGS7-Gao single – RGS7-Galphao binding modulators, confirmation, biochemical, multiplexed bead flow cytometry, single concentration; response (percent of control binding), % at 10 µM; bead-based flow cytometry RGS7-Galphao binding; actives lie on both sides; actives 7.8% (n = 1,700); shares compounds with RGS16-Gao HTS; in the data active = response below about 75% or above about 130%; inactive = in between;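 also: fluorescent Galphao activated with GDP and aluminum fluoride binding bead-coupled RGS7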
RGS16-Gao conf – modulators of RGS16-Galphao protein binding, confirmation, biochemical, single concentration, multiplexed bead flow cytometry; bead-based flow cytometry; actives lie on both sides; response (% of control binding), % at 10 µM; shares compounds with RGS16-Gao HTS; actives 4% (n = 1,700); in the data active = response below about 74% or above about 130%; inactive = in between;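 also: Galphao activated as the GDP aluminium fluoride complex binding bead-coupled RGS16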
RGS4-Gao single – modulators of RGS4-Galphao protein binding, confirmation, biochemical, single concentration, multiplexed bead flow cytometry | AID 1840, 2009 | binding response (% of control), % at 10 µM | actives 4% (n = 1,700) | actives lie on both sides | shares compounds with RGS16-Gao HTS; in the data active = binding response below about 74% or above about 130%; inactive = in between
RGS19-Gao conf – regulators of RGS19-Galphao binding, confirmation, biochemical, single point, multiplexed bead flow cytometry | shares compounds with RGS16-Gao HTS | bead-based flow cytometry RGS19-Galphao binding; actives lie on both sides | response (percent of control binding), % at 10 µM | actives 5% (n = 1,700) | AID 1841, 2009; in the data active = response below about 50% or above about 160%; inactive = in between
Target sequence (P09471 whole entry, looked up): as above
Target sequence (P49795 whole entry, looked up): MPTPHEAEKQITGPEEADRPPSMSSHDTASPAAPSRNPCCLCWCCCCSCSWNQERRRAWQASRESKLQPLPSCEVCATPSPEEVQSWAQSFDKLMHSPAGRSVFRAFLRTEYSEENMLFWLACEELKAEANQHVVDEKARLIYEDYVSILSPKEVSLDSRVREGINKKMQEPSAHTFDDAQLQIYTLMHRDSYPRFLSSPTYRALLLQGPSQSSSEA
A number is an active result; . = inactive; ? = inconclusive; / = no result given; + = active, no number; [ ] = dose if it differs, or a comment. Unless noted, no rule for the calls is given here.

SMILES	RGS16-Gao HTS	Avidin bead fluor	RGS8-Gao	RGS7-Gao reg	GSH fluor	RGS4-Gao reg	RGS-Gao	Avidin counter	RGS8-Gao single	RGS7-Gao single	RGS16-Gao conf	RGS4-Gao single	RGS19-Gao conf
O=C(O)CCC(=O)Nc1sc2c(c1C(=O)Nc1cccc3ccccc13)CCCCC2	.	.	173.5[activator]	190.5[activator]	.	192.6[activator]	/	.	.	.	.	.	.
CCC(CC)NC(=O)CCCSc1nc2ccccc2[nH]1	.	.	.	.	.	.	/	/	/	/	/	/	/
COc1ccc(/C=N/NC(=O)CC(=O)NC2CCCCC2)cc1	.	.	.	.	.	.	/	/	/	/	/	/	/
Cc1ccc(-c2nn[nH]n2)cc1Cl	.	.	.	?	/	.	/	/	/	/	/	/	/
O=C(c1cccnc1Nc1ccc2c(c1)CCC2)N1CCOCC1	-1.9	.	8.5	-1.2	.	-3.1	/	.	.	.	.	.	.
CN(C)C(=O)CSC1c2ccccc2C(=O)N1c1ccccc1 (stereo unspecified)	.	.	9.1	15	.	23	/	.	.	.	.	.	.
CCOC(=O)/C=C(\C)Sc1cc(O)c2ccccc2c1O	11.2	.	50.3	?	/	.	80.9	/	/	/	/	/	/
CN(CC(=O)N1CCN(c2ncccn2)CC1)S(=O)(=O)c1ccc(Cl)cc1	.	.	.	.	.	.	/	/	/	/	/	/	/
O=c1c2ccccc2nc(/C=C/c2ccc(O)cc2)n1CCc1ccccc1	.	.	.	.	.	.	/	/	/	/	/	/	/
O=c1c2cc(Cl)ccc2[nH]c(=S)n1Cc1cccs1	17.3	.	.	.	.	.	93.5	.	.	.	.	.	.
CCC(=O)N1CCN(c2ccc(NC(=O)c3ccc4c(c3)OCCO4)cc2)CC1	.	.	.	.	.	.	/	/	/	/	/	/	/
CCOc1ccc(-c2nnc(Nc3ccc(OC)c(C(=O)N4CCCCC4)c3)c3ccccc23)cc1	.	.	.	.	.	.	/	/	/	/	/	/	/
O=C(COC(=O)c1ccc2c(=O)n3c(nc2c1)CCC3)NC1CCS(=O)(=O)C1 (stereo unspecified)	.	.	.	?	.	.	/	/	/	/	/	/	/
COc1ccc(NS(=O)(=O)c2cccc(N/C(=N\S(=O)(=O)c3ccccc3)c3ccc(F)cc3)c2)cc1	.	.	.	.	.	.	/	/	/	/	/	/	/
CCn1ncc(CNC(=O)C2(C)CC2(Cl)Cl)c1C (stereo unspecified)	.	.	.	.	.	.	/	/	/	/	/	/	/
Cc1nc(C)c(C(=O)O)c(-c2cccs2)c1C(=O)O	.	.	.	?	/	.	/	/	/	/	/	/	/
Cc1onc(-c2c(Cl)cccc2Cl)c1C(=O)Nc1ccc(N2CCOCC2)cc1	.	.	.	?	/	.	/	/	/	/	/	/	/
Cn1c(=O)c2c(nc(SCCN3CCOCC3)n2Cc2ccc(F)cc2)n(C)c1=O	.	.	157.9[activator]	.	.	.	138.7	.	.	.	.	.	.
O=C(c1nn2c(C(F)(F)F)cc(-c3ccco3)nc2c1Br)N1CCCc2ccccc21	/	/	/	/	.	/	/	.	.	.	.	.	.
O=C(Cc1c[nH]c2ccccc12)N/N=C/c1ccc(F)cc1	21	.	.	.	.	.	92	.	.	.	.	.	.
O=C(C1CCC(C(=O)N2CCCCC2)CC1)N1CCCCC1 (stereo unspecified)	.	.	.	.	.	.	/	/	/	/	/	/	/
O=C(NNC(=O)C1CCCO1)c1ccccc1Cl (stereo unspecified)	/	/	/	/	.	/	/	.	.	.	.	.	.
CCN(C(=O)c1ccc(NC(C)=O)cc1)c1ccccc1	-20	.	.	.	.	.	78	.	.	.	.	.	.
O=C(Cn1c2ccccc2c(=O)c2ccccc21)N/N=C/c1cc([N+](=O)[O-])ccc1N1CCCCCC1	/	/	/	/	.	/	/	.	.	135[activator]	140[activator]	129[activator]	384[activator]
S=C(NCCc1ccccc1)Nc1ccc(Br)cn1	.	.	.	.	.	.	/	/	/	/	/	/	/
SMILES	RGS16-Gao HTS	Avidin bead fluor	RGS8-Gao	RGS7-Gao reg	GSH fluor	RGS4-Gao reg	RGS-Gao	Avidin counter	RGS8-Gao single	RGS7-Gao single	RGS16-Gao conf	RGS4-Gao single	RGS19-Gao conf
Cc1ccccc1NC(=O)COC(=O)c1cc(=O)c2ccccc2o1	.	.	48	37	.	41	/	.	.	.	.	.	.
Cc1cn2c(N)c(C=C3C=C(Cl)C(=O)C(Cl)=C3)c(=O)nc2s1	444[activator]	179	.	473[activator]	.	549[activator]	/	.	141[activator]	+[activator]	449[activator]	659[activator]	+[activator]
Cc1nc2c(cc1C#N)C(=O)c1ccccc1-2	18	.	.	.	.	.	86	.	.	.	.	.	.
CCCc1cc(N2CCCC(C(=O)NCc3ccc4c(c3)OCO4)C2)n2ncnc2n1 (stereo unspecified)	/	/	.	/	.	/	/	.	.	.	.	.	.
CC(Oc1ccccc1)C(=O)N1CCN=C1SCc1ccc(F)cc1 (stereo unspecified)	.	.	.	?	/	.	/	/	/	/	/	/	/
O=C(CSc1nc2ccc([N+](=O)[O-])cc2s1)c1ccc2ccccc2c1	5.0	.	31	?	/	3.0	/	.	.	.	.	.	.
COc1c(Br)cc(C(N)=O)cc1OCc1ccccc1	-1.3	.	.	.	.	.	77	.	.	.	.	.	.
